Laboratory results as given in PubChem BioAssay (NCATS).
Records with an inconclusive call do not appear. Calls of active or inactive are those of the source. Calls follow the shape of the dose curve; as a rule, active = well fitted cell-killing curve with a large enough effect; inconclusive = small, poorly fitted or top-dose-only effect, or effect the other way; inactive = flat fitted curve, though single readings scatter.

Tests used:
Assay in all cases: Primary qHTS to identify gynecologic anti-cancer compounds using libraries of approved drugs and bioactive compounds (AID 1345084); also: nearly all actives have a fitted effect of over 55% in size
C33A = settings: Gynecologic cancer cell panel viability, ATPlite luminescence, 48 h; series mostly up to 57.5 µM
Summary of the method: (§1)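 Cells, 1,000 per well, plated 16 h, then exposed 48 h at 37 C to compounds. Viability by ATPlite luminescence after 15 min at room temperature.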

CAOV3 = settings: Gynecologic cancer cell panel viability, ATPlite luminescence, 48 h; series mostly up to 57.5 µM
Summary of the method: as §1

CASKI = settings: Gynecologic cancer cell panel viability, ATPlite luminescence, 48 h; series mostly up to 57.5 µM
Summary of the method: as §1

Es-2 = settings: Gynecologic cancer cell panel viability, ATPlite luminescence, 48 h; series mostly up to 57.5 µM
Summary of the method: as §1

HeLa = settings: Gynecologic cancer cell panel viability, ATPlite luminescence, 48 h; series mostly up to 57.5 µM
Summary of the method: as §1

Hek293T = settings: Gynecologic cancer cell panel viability, ATPlite luminescence, 48 h, control line for the selectivity index; series mostly up to 57.5 µM
Summary of the method: as §1

JEG-3 = settings: Gynecologic cancer cell panel viability, ATPlite luminescence, 48 h; series mostly up to 57.5 µM
Summary of the method: as §1

OV90 = settings: Gynecologic cancer cell panel viability, ATPlite luminescence, 48 h; series mostly up to 57.5 µM
Summary of the method: as §1

PA-1 = settings: Gynecologic cancer cell panel viability, ATPlite luminescence, 48 h; series mostly up to 57.5 µM
Summary of the method: as §1

SKOV3 = settings: Gynecologic cancer cell panel viability, ATPlite luminescence, 48 h; series mostly up to 57.5 µM
Summary of the method: as §1

Tov-21-G = settings: Gynecologic cancer cell panel viability, ATPlite luminescence, 48 h; series mostly up to 57.5 µM
Summary of the method: as §1

Tov112D = settings: Gynecologic cancer cell panel viability, ATPlite luminescence, 48 h; series mostly up to 57.5 µM
Summary of the method: as §1

Measured: Potency

CC1(O)CC(O)C2(O)C=COC(O[C@@H]3O[C@H](CO)[C@@H](O)[C@H](O)[C@H]3O)C12 (stereo partly specified)
inactive: all assays above

CC(=O)CCC1=C(C)C(O[C@@H]2O[C@H](CO)[C@@H](O)[C@H](O)[C@H]2O)C(O)CC1(C)C (stereo partly specified)
inactive: all assays above

COC(=O)C1=COC(O[C@@H]2O[C@H](CO)[C@@H](O)[C@H](O)[C@H]2O)[C@H]2[C@@H]1[C@H](OC(=O)CCc1ccc(O)cc1)C[C@]2(C)O (stereo partly specified)
inactive: all assays above

COc1c2c(cc3c1-c1c(cc4c(c1OC)OCO4)CC(C)C(C)C3)OCO2 (stereo unspecified)
inactive: all assays above

CC1=CC(=O)C2C(C)(C)CCC[C@]2(C)[C@H]1CO (stereo partly specified)
inactive: all assays above

Cc1cn(C2C=CC(CO)O2)c(=O)[nH]c1=O (stereo unspecified)
inactive: all assays above

CC1=CC(=O)C(=C(C)C)CC2C1CCC2(C)O (stereo unspecified)
inactive: all assays above

CC1(C)CCCC2(C)C(CO)C(CO)=CCC12 (stereo unspecified)
inactive: all assays above

C/C(=C\CCC1(C)C2CCC(C2)C1(C)O)C(=O)O (stereo unspecified)
inactive: all assays above

CC(CO)C1CCC2(C)CC3C(CO)CC(O)C3C(C)(O)C/C=C/12 (stereo unspecified)
inactive: all assays above

CC12CCC3c4ccc(O)cc4CCC3C1CC(OC1OC(C(=O)O)C(O)C(O)C1O)C2O (stereo unspecified)
inactive: all assays above

COC(=O)C1=CO[C@@H](O[C@@H]2O[C@H](CO)[C@@H](O)[C@H](O)[C@H]2O)[C@H]2[C@@H]1CC(OC)O[C@@H]2C (stereo partly specified)
inactive: all assays above

CCOC(=O)CCN(C(=O)c1ccc2c(c1)nc(CNc1ccc(C(=N)N)cc1)n2C)c1ccccn1
inactive: all assays above
